# From the supplement of paper PMC12282887
# ± gives the standard deviation of the averaged measurements.
# Key:
# Test in all cases: promoter activity interaction Z-score (Lux/OD deviation from empty-vector control); higher = stronger promoter induction by the compound
# [1] = system: E. coli BW25113 robp lux reporter
# In short: (§1)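 OD600 and luminescence of E. coli BW25113 reporter cultures (40 µl LB Lennox, 384-well plates, 37°C) were measured every 30 min for 12 h. Integration ran over 0–8 h for wild type or 1–9 h for deletion strains, and wells with growth below 10% of the median were dropped. The score is the Z-transformed residual of growth-normalised luminescence fitted against a control.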
# [2] = system: E. coli BW25113 soxSp lux reporter
# In short: as §1
# [3] = system: E. coli BW25113 tolCp lux reporter
# In short: as §1
# [4] = system: E. coli BW25113 acrABp lux reporter
# In short: as §1
# [5] = system: E. coli BW25113 micFp lux reporter
# In short: as §1
# [6] = system: E. coli BW25113 ompFp lux reporter
# In short: as §1
# [7] = 4.2 µg/ml, genetic background: wild type
# [8] = 4.2 µg/ml, genetic background: ΔmarA
# [9] = 4.2 µg/ml, genetic background: Δrob
# [10] = 4.2 µg/ml, genetic background: ΔsoxS
# [11] = 0.53 µg/ml, genetic background: wild type
# [12] = 0.53 µg/ml, genetic background: ΔmarA
# [13] = 0.53 µg/ml, genetic background: Δrob
# [14] = 0.53 µg/ml, genetic background: ΔsoxS
# [15] = 1.1 µg/ml, genetic background: wild type
# [16] = 1.1 µg/ml, genetic background: ΔmarA
# [17] = 1.1 µg/ml, genetic background: Δrob
# [18] = 1.1 µg/ml, genetic background: ΔsoxS
# [19] = 2.1 µg/ml, genetic background: wild type
# [20] = 2.1 µg/ml, genetic background: ΔmarA
# [21] = 2.1 µg/ml, genetic background: Δrob
# [22] = 2.1 µg/ml, genetic background: ΔsoxS
# [23] = 22.7 µg/ml, genetic background: wild type
# [24] = 22.7 µg/ml, genetic background: ΔmarA
# [25] = 22.7 µg/ml, genetic background: Δrob
# [26] = 22.7 µg/ml, genetic background: ΔsoxS
# [27] = 45.3 µg/ml, genetic background: wild type
# [28] = 45.3 µg/ml, genetic background: ΔmarA
# [29] = 45.3 µg/ml, genetic background: Δrob
# [30] = 45.3 µg/ml, genetic background: ΔsoxS
# [31] = 90.6 µg/ml, genetic background: wild type
# [32] = 90.6 µg/ml, genetic background: ΔmarA
# [33] = 90.6 µg/ml, genetic background: Δrob
# [34] = 90.6 µg/ml, genetic background: ΔsoxS
# [35] = 181.2 µg/ml, genetic background: wild type
# [36] = 181.2 µg/ml, genetic background: ΔmarA
# [37] = 181.2 µg/ml, genetic background: Δrob
# [38] = 181.2 µg/ml, genetic background: ΔsoxS
smiles,measurement,setting,value
Cc1onc(-c2ccccc2)c1C(=O)N[C@@H]1C(=O)N2[C@@H]1SC(C)(C)[C@@H]2C(=O)O [Oxacillin],promoter activity interaction Z-score,[1]; [7],0.385 ± 0.34
same,promoter activity interaction Z-score,[1]; [8],1.01 ± 0.081
same,promoter activity interaction Z-score,[1]; [9],0.222 ± 0.11
same,promoter activity interaction Z-score,[1]; [10],1.08 ± 0.62
same,promoter activity interaction Z-score,[2]; [11],-0.0338 ± 0.24
same,promoter activity interaction Z-score,[2]; [12],-0.139 ± 0.028
same,promoter activity interaction Z-score,[2]; [13],-0.137 ± 0.026
same,promoter activity interaction Z-score,[2]; [14],0.0469 ± 0.46
same,promoter activity interaction Z-score,[2]; [15],0.0426 ± 0.12
same,promoter activity interaction Z-score,[2]; [16],0.0745 ± 0.03
same,promoter activity interaction Z-score,[2]; [17],-0.157 ± 0.17
same,promoter activity interaction Z-score,[2]; [18],-0.0373 ± 0.73
same,promoter activity interaction Z-score,[2]; [19],0.0115 ± 0.12
same,promoter activity interaction Z-score,[2]; [20],-0.148 ± 0.13
same,promoter activity interaction Z-score,[2]; [21],-0.0916 ± 0.13
same,promoter activity interaction Z-score,[2]; [22],0.0598 ± 0.27
same,promoter activity interaction Z-score,[2]; [7],-0.0461 ± 0.098
same,promoter activity interaction Z-score,[2]; [8],-0.0772 ± 0.096
same,promoter activity interaction Z-score,[2]; [9],-0.0369 ± 0.08
same,promoter activity interaction Z-score,[2]; [10],0.0279 ± 0.51
same,promoter activity interaction Z-score,[3]; [11],-0.367 ± 0.24
same,promoter activity interaction Z-score,[3]; [12],-0.79 ± 0.24
same,promoter activity interaction Z-score,[3]; [13],-0.414 ± 0.28
same,promoter activity interaction Z-score,[3]; [14],-0.864 ± 0.42
same,promoter activity interaction Z-score,[3]; [15],0.453 ± 0.31
same,promoter activity interaction Z-score,[3]; [16],0.956 ± 0.37
same,promoter activity interaction Z-score,[3]; [17],0.349 ± 0.2
same,promoter activity interaction Z-score,[3]; [18],-0.174 ± 0.0082
same,promoter activity interaction Z-score,[3]; [19],-0.798 ± 0.98
same,promoter activity interaction Z-score,[3]; [20],-0.615 ± 0.57
same,promoter activity interaction Z-score,[3]; [21],-0.016 ± 0.46
same,promoter activity interaction Z-score,[3]; [22],-0.0987 ± 0.39
same,promoter activity interaction Z-score,[3]; [7],-0.558 ± 0.11
same,promoter activity interaction Z-score,[3]; [8],-0.589 ± 0.39
same,promoter activity interaction Z-score,[3]; [9],-0.155 ± 0.7
same,promoter activity interaction Z-score,[3]; [10],-0.224 ± 1.2
C[C@]12CCC(=O)C=C1CC[C@@H]1[C@@H]2[C@@H](O)C[C@@]2(C)[C@H]1CC[C@]2(O)C(=O)CO [Hydrocortisone],promoter activity interaction Z-score,[4]; [23],0.0762 ± 0.23
same,promoter activity interaction Z-score,[4]; [24],1.29 ± 0.12
same,promoter activity interaction Z-score,[4]; [25],0.155 ± 0.043
same,promoter activity interaction Z-score,[4]; [26],-0.247 ± 0.36
same,promoter activity interaction Z-score,[4]; [27],-0.118 ± 0.13
same,promoter activity interaction Z-score,[4]; [28],-0.299 ± 0.39
same,promoter activity interaction Z-score,[4]; [29],-0.0995 ± 0.075
same,promoter activity interaction Z-score,[4]; [30],-0.18 ± 0.021
same,promoter activity interaction Z-score,[4]; [31],-0.0327 ± 0.25
same,promoter activity interaction Z-score,[4]; [32],0.944 ± 0.81
same,promoter activity interaction Z-score,[4]; [33],-0.203 ± 0.1
same,promoter activity interaction Z-score,[4]; [34],-0.563 ± 0.76
same,promoter activity interaction Z-score,[4]; [35],-0.103 ± 0.25
same,promoter activity interaction Z-score,[4]; [36],0.322 ± 0.17
same,promoter activity interaction Z-score,[4]; [37],-0.0446 ± 0.063
same,promoter activity interaction Z-score,[4]; [38],-0.63 ± 0.4
same,promoter activity interaction Z-score,[5]; [23],-0.121 ± 0.17
same,promoter activity interaction Z-score,[5]; [24],-0.0598 ± 0.096
same,promoter activity interaction Z-score,[5]; [25],0.0274 ± 0.19
same,promoter activity interaction Z-score,[5]; [26],-0.338 ± 0.18
same,promoter activity interaction Z-score,[5]; [27],-0.199 ± 0.022
same,promoter activity interaction Z-score,[5]; [28],-0.00993 ± 0.17
same,promoter activity interaction Z-score,[5]; [29],-0.112 ± 0.071
same,promoter activity interaction Z-score,[5]; [30],-0.292 ± 0.17
same,promoter activity interaction Z-score,[5]; [31],-0.0486 ± 0.33
same,promoter activity interaction Z-score,[5]; [32],0.0152 ± 0.072
same,promoter activity interaction Z-score,[5]; [33],-0.0859 ± 0.072
same,promoter activity interaction Z-score,[5]; [34],-0.443 ± 0.012
same,promoter activity interaction Z-score,[5]; [35],-0.162 ± 0.41
same,promoter activity interaction Z-score,[5]; [36],0.0829 ± 0.11
same,promoter activity interaction Z-score,[5]; [37],0.0154 ± 0.043
same,promoter activity interaction Z-score,[5]; [38],-0.487 ± 0.11
same,promoter activity interaction Z-score,[6]; [23],-0.318 ± 0.33
same,promoter activity interaction Z-score,[6]; [24],-1.05 ± 0.19
same,promoter activity interaction Z-score,[6]; [25],-0.188 ± 0.34
same,promoter activity interaction Z-score,[6]; [26],-0.146 ± 0.36
same,promoter activity interaction Z-score,[6]; [27],-0.51 ± 0.41
same,promoter activity interaction Z-score,[6]; [28],-0.8954 ± 0.0059
same,promoter activity interaction Z-score,[6]; [29],-0.15 ± 0.053
same,promoter activity interaction Z-score,[6]; [30],-0.152 ± 0.059
same,promoter activity interaction Z-score,[6]; [31],-0.587 ± 0.064
same,promoter activity interaction Z-score,[6]; [32],-0.994 ± 0.16
same,promoter activity interaction Z-score,[6]; [33],-0.657 ± 0.24
same,promoter activity interaction Z-score,[6]; [34],-1.03 ± 0.14
same,promoter activity interaction Z-score,[6]; [35],-0.507 ± 0.061
same,promoter activity interaction Z-score,[6]; [36],-0.698 ± 0.09
same,promoter activity interaction Z-score,[6]; [37],-0.507 ± 0.34
same,promoter activity interaction Z-score,[6]; [38],-0.928 ± 0.4
same,promoter activity interaction Z-score,[1]; [23],0.0773 ± 1.2
same,promoter activity interaction Z-score,[1]; [24],0.0463 ± 0.066
same,promoter activity interaction Z-score,[1]; [25],0.694 ± 1.1
same,promoter activity interaction Z-score,[1]; [26],-0.236 ± 0.064
same,promoter activity interaction Z-score,[1]; [27],-0.333 ± 0.93
same,promoter activity interaction Z-score,[1]; [28],0.247 ± 0.23
same,promoter activity interaction Z-score,[1]; [29],0.312 ± 0.14
same,promoter activity interaction Z-score,[1]; [30],0.174 ± 0.55
same,promoter activity interaction Z-score,[1]; [31],-0.0645 ± 0.73
same,promoter activity interaction Z-score,[1]; [32],-0.315 ± 0.028
same,promoter activity interaction Z-score,[1]; [33],0.1 ± 1.2
same,promoter activity interaction Z-score,[1]; [34],-0.777 ± 0.35
same,promoter activity interaction Z-score,[1]; [35],-0.438 ± 0.64
same,promoter activity interaction Z-score,[1]; [36],-0.167 ± 0.27
same,promoter activity interaction Z-score,[1]; [37],0.558 ± 0.36
same,promoter activity interaction Z-score,[1]; [38],0.106 ± 1
same,promoter activity interaction Z-score,[2]; [23],0.274 ± 0.098
same,promoter activity interaction Z-score,[2]; [24],-0.206 ± 0.075
same,promoter activity interaction Z-score,[2]; [25],0.0559 ± 0.11
same,promoter activity interaction Z-score,[2]; [26],-0.266 ± 0.045
same,promoter activity interaction Z-score,[2]; [27],0.0799 ± 0.065
same,promoter activity interaction Z-score,[2]; [28],-0.198 ± 0.084
same,promoter activity interaction Z-score,[2]; [29],0.0141 ± 0.1
same,promoter activity interaction Z-score,[2]; [30],-0.247 ± 0.054
same,promoter activity interaction Z-score,[2]; [31],-0.0463 ± 0.13
same,promoter activity interaction Z-score,[2]; [32],-0.321 ± 0.095
same,promoter activity interaction Z-score,[2]; [33],-0.185 ± 0.0079
same,promoter activity interaction Z-score,[2]; [34],-0.58 ± 0.1
same,promoter activity interaction Z-score,[2]; [35],-0.0782 ± 0.16
same,promoter activity interaction Z-score,[2]; [36],-0.3408 ± 0.003
same,promoter activity interaction Z-score,[2]; [37],-0.284 ± 0.044
same,promoter activity interaction Z-score,[2]; [38],-0.743 ± 0.29
same,promoter activity interaction Z-score,[3]; [23],0.184 ± 0.076
same,promoter activity interaction Z-score,[3]; [24],0.724 ± 1.1
same,promoter activity interaction Z-score,[3]; [25],0.231 ± 1.1
same,promoter activity interaction Z-score,[3]; [26],-0.0445 ± 0.42
same,promoter activity interaction Z-score,[3]; [27],-0.258 ± 0.085
same,promoter activity interaction Z-score,[3]; [28],0.509 ± 1.2
same,promoter activity interaction Z-score,[3]; [29],0.65 ± 0.86
same,promoter activity interaction Z-score,[3]; [30],-1.3 ± 0.73
same,promoter activity interaction Z-score,[3]; [31],0.153 ± 0.86
same,promoter activity interaction Z-score,[3]; [32],0.621 ± 0.97
same,promoter activity interaction Z-score,[3]; [33],0.0433 ± 0.14
same,promoter activity interaction Z-score,[3]; [34],-0.413 ± 0.29
same,promoter activity interaction Z-score,[3]; [35],-0.363 ± 0.23
same,promoter activity interaction Z-score,[3]; [36],0.0951 ± 0.92
same,promoter activity interaction Z-score,[3]; [37],0.261 ± 1.6
same,promoter activity interaction Z-score,[3]; [38],0.18 ± 0.34
